An excerpt weighted towards active compounds, which were near 12% of everything screened.
Cl transport mod = KCC2 cotransporter modulators, thallium flux, primary screen, cell-based, HEK293 KCC2, FluoZin-2 fluorescence, MLSMR. Solute carrier family 12 member 5 (Homo sapiens), Q9H2X9. KCC2 cells, thallium flux FluoZin-2 fluorescence. B-score of Tl+ flux slope (higher = more flux/activation; lower = inhibition) at 10 µM. 190,000 tested, 2.2% active. AID 1456, 2008;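 active = thallium flux slope and its plate-corrected score both differing from the plate sample mean at a set confidence after two filtering rounds, in either direction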;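 also: slope of fluorescence scaled to starting intensity during 10 to 20 s after thallium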
Target sequence (Q9H2X9 whole entry, looked up): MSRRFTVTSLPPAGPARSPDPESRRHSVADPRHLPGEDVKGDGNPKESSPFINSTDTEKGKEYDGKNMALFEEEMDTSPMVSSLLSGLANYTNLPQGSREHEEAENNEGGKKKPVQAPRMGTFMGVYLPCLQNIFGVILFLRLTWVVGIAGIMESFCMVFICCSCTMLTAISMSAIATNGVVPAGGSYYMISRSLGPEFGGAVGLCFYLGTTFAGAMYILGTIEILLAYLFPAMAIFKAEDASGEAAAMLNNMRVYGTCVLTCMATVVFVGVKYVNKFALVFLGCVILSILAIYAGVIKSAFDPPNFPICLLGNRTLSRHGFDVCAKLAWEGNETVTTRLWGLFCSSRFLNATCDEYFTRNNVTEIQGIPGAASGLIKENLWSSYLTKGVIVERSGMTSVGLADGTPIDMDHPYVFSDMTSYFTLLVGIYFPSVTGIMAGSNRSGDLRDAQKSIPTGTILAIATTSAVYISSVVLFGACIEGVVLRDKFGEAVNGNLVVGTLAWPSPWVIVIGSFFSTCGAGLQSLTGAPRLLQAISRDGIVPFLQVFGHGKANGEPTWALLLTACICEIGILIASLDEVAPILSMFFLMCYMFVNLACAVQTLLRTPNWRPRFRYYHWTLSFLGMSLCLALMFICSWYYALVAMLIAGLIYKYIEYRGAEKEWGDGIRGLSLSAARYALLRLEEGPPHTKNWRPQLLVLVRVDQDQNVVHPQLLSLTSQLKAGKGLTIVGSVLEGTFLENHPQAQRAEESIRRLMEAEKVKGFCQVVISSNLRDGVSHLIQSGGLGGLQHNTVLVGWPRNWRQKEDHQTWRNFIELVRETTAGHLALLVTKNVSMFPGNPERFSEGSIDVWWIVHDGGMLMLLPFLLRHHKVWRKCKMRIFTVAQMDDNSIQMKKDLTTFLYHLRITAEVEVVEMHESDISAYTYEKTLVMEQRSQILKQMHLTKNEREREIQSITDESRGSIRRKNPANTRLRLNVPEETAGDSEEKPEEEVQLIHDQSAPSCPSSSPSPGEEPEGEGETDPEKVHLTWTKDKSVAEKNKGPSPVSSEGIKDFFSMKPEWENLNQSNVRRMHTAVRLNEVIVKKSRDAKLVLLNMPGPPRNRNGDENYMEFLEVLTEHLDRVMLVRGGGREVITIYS
ROMK primary = ROMK potassium channel modulators, primary screen, cell-based, thallium flux, MLSMR library; ATP-sensitive inward rectifier potassium channel 1 (Homo sapiens), P48048; Tet-inducible ROMK, thallium flux fluorescence; actives lie on both sides; B-score at 10 µM; 130,000 tested, 2% active; AID 1918, 2009;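 active = signal ratio slope over the read window, or its plate-corrected B-score, at least 3 SD from the plate mean, either direction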;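 also: B-score of the F/F0 ratio slope over 7 to 12 s after thallium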
m-calpain inh = inhibitors of pig calpain II, primary screen, biochemical, fluorogenic peptide substrate, 1536-well | 220,000 tested, 0.37% active | inhibition, % at 16 µM | purified calpain II, 30 min;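 active = inhibition above about 50%, limit read from the data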
Lmaj promast = Leishmania major promastigote growth inhibition, primary screen; Leishmania major promastigotes, resazurin fluorescence viability; inhibition, % at 10 µM; 200,000 tested, 9% active; in the data active = inhibition above about 50%;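 also: promastigotes grown with compound for 44 hours at 28 °C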
WT yeast gro inh = growth inhibition of WT strain, primary screen, mitochondrial fusion inhibitor project, WT and mutant strains, chemical genetic; 190,000 tested, 2.1% active; mitochondrial fusion phenotypic screen; inhibition, % at 10 µM; in the data active = inhibition above about 58%; tested in S. cerevisiae
Each line names hits and unclear results; the compound was inactive in the other large screens.

CCOC(=O)c1c(C)sc(Sc2ccc(Cl)cc2[N+](=O)[O-])c1OC	WT yeast gro inh 76
CCOC(=O)c1ccc(Cl)c(NC(=O)c2cccnc2)c1	none (no result: Cl transport mod, ROMK primary)
CCOC(=O)C1CCN(C(=O)c2ccccc2NS(=O)(=O)c2ccc(F)cc2)CC1	Lmaj promast 53
CCCC(O)(CCC)C(=O)NN(C(=O)CCl)c1ccccc1	Lmaj promast 51.9 (no result: ROMK primary)
Cc1cccc(-n2c(SCc3ccc(C#N)cc3)nnc2-c2c[nH]c3ccccc23)c1	Lmaj promast 98
Cc1nc(NC(C)C)c2oc3ccccc3c2n1	none (no result: Cl transport mod)
COc1ccc(-n2cc(CNCCCn3ccnc3)c(-c3ccccc3Cl)n2)cc1	Lmaj promast 100
CCC(C)NS(=O)(=O)c1ccc(S(=O)(=O)N(CCc2ccc(OC)c(OC)c2)Cc2cccs2)cc1 (stereo not drawn)	Lmaj promast 55.1
COc1ccc(/C=N/Nc2nc3ccccc3[nH]2)cc1OC	Lmaj promast 99
CC(C)=CC1C=C(C)C(C)C2C(=O)NNC(=O)C12 (stereo not drawn)	none
O=C(c1cc(Br)c(Br)s1)N1CCN(C/C=C/c2ccccc2)CC1	WT yeast gro inh 64
COc1ccc(/C=N\NC(=S)SCN2C(=O)C3CCC(C)(C2=O)C3(C)C)cc1 (stereo not drawn)	Cl transport mod 14 (no result: ROMK primary)
C/C(=N\NC(=S)NC(C)C)c1cccc([N+](=O)[O-])c1	none
OC(CN1CCN(Cc2ccccc2)CC1)c1ccc(F)cc1 (stereo not drawn)	Lmaj promast 96
Brc1ccc(C2=CC(c3cccs3)n3ncnc3N2)cc1 (stereo not drawn)	WT yeast gro inh 68 (no result: ROMK primary)
Cc1cc(NC(=O)c2ccc([N+](=O)[O-])o2)ccc1NC(=O)c1ccco1	Lmaj promast 100
CC1CN(C2CCN(C(=O)COc3ccc(Cl)cc3)CC2)CC(C)O1 (stereo not drawn)	Lmaj promast 92 (no result: ROMK primary)
CC(=O)CSc1nnc2c3ccccc3nc(C(C)(C)C)n12	none (no result: ROMK primary)
COc1ccc2[nH]c(C)c(CCNC(=S)Nc3ccccc3C)c2c1	none
O=C(Nc1ccccc1)N1CCCC1	Lmaj promast 96.9
COC(=O)C1=CN(c2ccc(OC)cc2)C=C(C(=O)OC)C1c1ccc(C)c([N+](=O)[O-])c1	Lmaj promast 99
CCn1c(SCC(=O)c2c[nH]c3ccccc23)nc2cc(S(=O)(=O)N3CCOCC3)ccc21	Lmaj promast 66
CCOC(=O)c1c(CNCCN(CC)CC)n(C)c2cc(Br)c(OC)cc12	Cl transport mod -3, Lmaj promast 100
Cc1ccc(C)c(NC(=S)Nc2ncccc2C)c1	WT yeast gro inh 67.8
Clc1cccc(CSc2nnc(-c3ccccn3)n2Cc2ccco2)c1	none (no result: Cl transport mod)
CCOc1cccc(/C=N/NC(=S)Nc2cc(S(=O)(=O)N3CCOCC3)ccc2N2CCOCC2)c1O	Lmaj promast 84.6 (no result: ROMK primary)
COc1ccc(C2NC(=O)NC(c3ccccc3)=C2c2nc3ccccc3s2)cc1 (stereo not drawn)	none
Cc1ccc(S(=O)(=O)NC(CC(C)C)C(=O)N2CCC(C)CC2)cc1 (stereo not drawn)	none
CCOC(=O)c1ccc(NC(=O)c2ccccc2[N+](=O)[O-])cc1	none (no result: ROMK primary)
CC1(C)OC(=O)N(Cc2ccco2)C1(C)O (stereo not drawn)	none (no result: ROMK primary)
COc1ccccc1-n1ccnc1SCC(=O)NCc1ccco1	none
CCC(C)(C)n1nnnc1C(c1ccccc1)N1CCN(Cc2ccccc2)CC1 (stereo not drawn)	none
COc1cc(NC(=O)COc2ccc(Cl)cc2)ccc1NC(=O)C(C)C	none (no result: ROMK primary, Lmaj promast, WT yeast gro inh)
Cc1cccc(OCC(=O)N2CCC(N3CCOCC3)CC2)c1	Lmaj promast 92 (no result: Cl transport mod)
COc1ccc(NC(=O)CCS(=O)(=O)c2ccccc2Cl)cc1S(=O)(=O)Nc1ccc(Cl)cc1	none
N/C(=N\NC(=O)c1sccc1OCc1ccc(Cl)cc1Cl)c1ccccn1	Lmaj promast 100
O=C1CC(NNc2ccccc2)C(=O)N1c1ccccc1 (stereo not drawn)	Lmaj promast 62
O=C(CSc1nnc(-c2ccc(C(F)(F)F)cn2)o1)Nc1ccccc1Cl	none (no result: ROMK primary, Lmaj promast, WT yeast gro inh)

Screens (PubChem)
